This is one part of a sample in which hits are shown more often than they occur.
AMPAR-TARP mod: GluA2-stargazin AMPA receptor complex modulation. AID 1259245. hit rate 3.5% among 40,000. HEK293 GluA2+stargazin, membrane potential dye (FDSS), glutamate EC50; hits were called plate by plate, in both directions. calls only at 30 µM;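 active = any of four per-well response measures lying three or more SD from its plate-wide compound average, in either direction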
Target sequence (O88602 whole entry, looked up): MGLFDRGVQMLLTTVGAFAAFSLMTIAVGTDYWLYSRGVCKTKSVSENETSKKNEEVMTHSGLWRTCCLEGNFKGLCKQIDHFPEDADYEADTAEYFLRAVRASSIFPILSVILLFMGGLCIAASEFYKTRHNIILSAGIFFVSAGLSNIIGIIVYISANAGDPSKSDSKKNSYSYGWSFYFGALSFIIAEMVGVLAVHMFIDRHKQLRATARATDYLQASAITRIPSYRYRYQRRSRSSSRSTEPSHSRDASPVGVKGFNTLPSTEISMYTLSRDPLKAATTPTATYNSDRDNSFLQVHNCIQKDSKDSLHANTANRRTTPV
Target sequence (P19491 whole entry, looked up): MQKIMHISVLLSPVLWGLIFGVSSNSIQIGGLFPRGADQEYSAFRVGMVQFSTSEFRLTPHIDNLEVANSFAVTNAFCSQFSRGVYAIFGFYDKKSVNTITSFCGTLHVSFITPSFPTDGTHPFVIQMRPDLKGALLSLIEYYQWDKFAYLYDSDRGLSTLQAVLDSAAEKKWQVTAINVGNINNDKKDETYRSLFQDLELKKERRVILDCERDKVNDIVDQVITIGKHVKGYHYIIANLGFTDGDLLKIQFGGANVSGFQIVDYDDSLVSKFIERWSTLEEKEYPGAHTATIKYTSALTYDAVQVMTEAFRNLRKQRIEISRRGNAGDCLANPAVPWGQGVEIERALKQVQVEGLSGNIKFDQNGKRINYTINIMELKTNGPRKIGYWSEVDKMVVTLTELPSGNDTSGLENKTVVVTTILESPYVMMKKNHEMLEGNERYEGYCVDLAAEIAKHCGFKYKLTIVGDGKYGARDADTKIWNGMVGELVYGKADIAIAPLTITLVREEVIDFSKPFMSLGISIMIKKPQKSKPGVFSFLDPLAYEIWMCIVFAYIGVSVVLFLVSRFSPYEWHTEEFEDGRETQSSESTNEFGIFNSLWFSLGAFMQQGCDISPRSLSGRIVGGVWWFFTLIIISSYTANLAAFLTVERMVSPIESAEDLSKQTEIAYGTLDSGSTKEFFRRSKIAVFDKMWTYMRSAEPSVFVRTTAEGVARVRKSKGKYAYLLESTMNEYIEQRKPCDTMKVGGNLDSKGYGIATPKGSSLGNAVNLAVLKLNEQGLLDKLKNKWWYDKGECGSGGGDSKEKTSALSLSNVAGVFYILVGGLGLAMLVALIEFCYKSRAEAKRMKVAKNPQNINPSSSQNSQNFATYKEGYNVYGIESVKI
GIRK2 act: Activators of human GIRK2-containing channels | P48051 | HEK293 GIRK2/NPY4 cells, thallium flux fluorescence | activation (% efficacy), % for hits at 37.5 µM | 34,000 tested, under 10 active | AID 1259324;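 active = primary screen hit, no activity in plain HEK293 cells, and in GIRK2-only cells above 5% efficacy rising with concentration; inactive = the rest, including fluorescent compounds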;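 also: efficacy is normalized control-subtracted fluorescence 15 s after thallium addition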
Large screens that a line does not name were inactive; ! = a repeat was not active.

COc1ccc(S(=O)(=O)N2CCCCC2CC(=O)NC2CCCCC2)cc1 (centres undefined)	none (no result: GIRK2 act)
Cc1nnsc1C(=O)N1CCC(CNC(=O)Nc2cccc(Cl)c2)CC1	AMPAR-TARP mod active
CCc1nc2sc(C(c3cccc(Br)c3)N3CCN(CC)CC3)c(O)n2n1 (centres undefined)	none
O=C(NCC1CCN(C(=O)c2ccccc2F)CC1)c1cc(-c2ccccc2)on1	none
Cn1c(=O)c2c(nc(N3CCOCC3)n2CCSc2nc3ccccc3s2)n(C)c1=O	none (no result: GIRK2 act)
COc1ccc(CCNC(=O)C(=O)Nc2ccc(F)c(Cl)c2)cc1	none (no result: GIRK2 act)
CCCc1c(C(=O)NC2CCCCC2)nnn1-c1ccccc1	AMPAR-TARP mod active
CCCC(=O)Nc1ccc(S(=O)(=O)NCCN2CCOC(c3ccccc3)C2)cc1 (centres undefined)	none (no result: AMPAR-TARP mod)
CS(=O)(=O)N1CCCC(C(=O)Nc2nnc(-c3ccc(Cl)cc3)o2)C1 (centres undefined)	none
Cc1cc([N+](=O)[O-])ccc1NC(=O)c1ccc(=O)n(Cc2ccccc2)c1	none
O=C1CCS(=O)(=O)N1c1ccc(S(=O)(=O)NCCc2cccs2)cc1	AMPAR-TARP mod active
CCOC(=O)C1C(=O)CC(C)(O)C(C(=O)OCC)C1c1cccs1 (centres undefined)	none
COCCCN1C(=O)C(C)S/C1=N/S(=O)(=O)c1ccccc1 (centres undefined)	none (no result: GIRK2 act)
COC(=O)C12CC3CC(CC(NC(=O)c4cc(-c5cccs5)[nH]n4)(C3)C1)C2	none
COc1cc(S(=O)(=O)N2CCN=C2c2ccccc2)ccc1F	none (no result: GIRK2 act)
O=C(Cc1cc(-c2ccc3c(c2)OCO3)on1)NCc1cccs1	none
COc1ccc(-c2nnc(NC(=O)C3CC3)o2)c(OC)c1	AMPAR-TARP mod active (no result: GIRK2 act)
Cc1nc(N2CCN(CCO)CC2)nc(Nc2ccc(F)cc2)c1[N+](=O)[O-]	AMPAR-TARP mod active
O=C(Nc1nc2ccccc2s1)c1ccc(=O)n(Cc2ccc(F)cc2)n1	none
COc1cccc2sc(NC(=O)c3ccc(S(=O)(=O)C(C)C)cc3)nc12	AMPAR-TARP mod active
COc1ccc(CNC(=O)C2CCCN(c3cnc4ccccc4n3)C2)cc1 (centres undefined)	none
CSCCC(C)(O)CNS(=O)(=O)c1ccc(Br)s1 (centres undefined)	none (no result: GIRK2 act)
COc1ccc(S(=O)(=O)Nc2nc(C(=O)Nc3ccc(C(C)C)cc3)cs2)cc1	AMPAR-TARP mod active
COc1ccc(S(=O)(=O)CC(=O)Nc2nc(-c3cc(Cl)sc3Cl)cs2)cc1	AMPAR-TARP mod active
COc1ccc(S(=O)(=O)CCCC(=O)Nc2sc3c(c2C(N)=O)CCCCC3)cc1	none
CN(CCO)CC(=O)N1N=C(c2ccco2)CC1c1ccc(Cl)cc1Cl (centres undefined)	none (no result: AMPAR-TARP mod)
CC(C)c1ccc(NC(=O)CSc2nc3c(c(=O)[nH]2)CN(Cc2ccc(F)cc2)CC3)cc1	none
O=C(NCc1ccccc1Cl)c1coc(NC(=O)c2ccco2)n1	none
CC(=O)Nc1cccc(NC(=O)C(=O)NCCCc2ccccc2)c1	none (no result: GIRK2 act)
COc1cn(CC(=O)Nc2ccc(Br)cc2)c(CSc2nnnn2C)cc1=O	none (no result: GIRK2 act)
Cc1nc2ccc(NC(=O)CS(=O)(=O)Cc3ccccc3)cc2s1	none
Cn1c(=O)c2c(SCCO)ccnc2n(C)c1=O	none (no result: GIRK2 act)
CC(=O)c1ccc(NC(=O)Cn2c(=O)n(Cc3ccccc3)c(=O)c3nscc32)cc1	AMPAR-TARP mod active
Cc1nn(C(C)(C)C)c(OC(=O)c2ccccc2Br)c1S(=O)(=O)c1ccccc1	AMPAR-TARP mod active (no result: GIRK2 act)
O=C(CN1CCC(c2nnc(-c3ccco3)s2)CC1)Nc1ccccc1F	none (no result: AMPAR-TARP mod)
C=CCN1CC(c2nc3ccccc3n2Cc2cc(C)ccc2C)CC1=O (centres undefined)	AMPAR-TARP mod active (no result: GIRK2 act)
Cc1cc(NC(=O)C2CCCN(c3ccc(-n4cccn4)nn3)C2)on1 (centres undefined)	none
CCOC(=O)CC(=O)CSc1cc(C)c(C#N)c2nc3ccccc3n12	none
N#C/C(=C\c1cccnc1)c1nc2ccccc2s1	AMPAR-TARP mod active (no result: GIRK2 act)
CC(=O)c1sc(=Nc2ccccc2Cl)n(CCCN2CCOCC2)c1C	AMPAR-TARP mod active
COc1cc2cc(CNc3ccccc3)c(=O)n(CC(=O)Nc3ccc(C)c(Cl)c3)c2cc1OC	none (no result: GIRK2 act)
COc1cc(/C=C/C(=O)NCCCn2cccc2)cc(OC)c1OC	AMPAR-TARP mod active
Cc1c(Cl)cccc1NC(=O)c1ccc(=O)n(Cc2cccc([N+](=O)[O-])c2)c1	none
O=C(c1ccc([N+](=O)[O-])o1)N(CCN1CCOCC1)c1nc2c(F)cccc2s1	AMPAR-TARP mod active
COc1cc(/C=C/C(=O)NCCc2ccsc2)cc(OC)c1OC	none
CC1Cc2c(NC(=O)Cn3cnc4ccccc43)nn(C)c2NC1=O (centres undefined)	none
O=C(NCc1ccncc1)C(=O)Nc1ccc(F)c([N+](=O)[O-])c1	none
Cc1ccc(S(=O)(=O)N2CCCc3ccc(NS(=O)(=O)c4ccccc4)cc32)cc1	AMPAR-TARP mod active
O=C(Nc1ccc(Br)cc1)c1ccc(=O)n(Cc2cccc([N+](=O)[O-])c2)c1	AMPAR-TARP mod active
CCOCCSc1ccnc2c1c(=O)n(C)c(=O)n2C	AMPAR-TARP mod active (no result: GIRK2 act)
O=C(NCC(c1cccc2ccccc12)N1CCOCC1)c1cccc(Br)c1 (centres undefined)	none
CC(=O)N1CCN(c2ccnc3c2c(=O)n(Cc2cccc(C)c2)c(=O)n3C)CC1	none (no result: GIRK2 act)
Cc1cnc2c(c1SCC(=O)Nc1ccc(Br)cc1)c(=O)n(C)c(=O)n2C	none
Cc1cc(C(=O)N2CC(C(=O)NCc3nc4ccccc4[nH]3)C2)no1	none
COc1ccc(NC(=O)CSc2nc(-c3ccc(C)cc3)c3ccccc3n2)c(OC)c1	AMPAR-TARP mod active
Cc1ccc(-c2nnc(CN3CCC(Cc4ccccc4)CC3)o2)cc1	AMPAR-TARP mod active!
Cc1ccc2nc(N(CCN3CCOCC3)C(=O)/C=C/c3cccs3)sc2c1	none (no result: GIRK2 act)
N#Cc1cccc(NC(=O)CSc2ncc(S(=O)(=O)c3cccs3)c(N)n2)c1	none
CCOc1cccc(CNC(=O)c2sc(-n3cccc3)nc2C(C)C)c1	none
COc1cc(C(=O)Nc2cc3c4c(c2)CC(=O)N4CCC3)cc(OC)c1OC	none
COc1ccccc1C(=O)N1c2ccccc2CC1C(N)=O (centres undefined)	none
Cc1ccc(NC(=O)CN2CCN(c3nccn3-c3cccc(Cl)c3)CC2)c(C)c1	none
NC(=O)C1CCN(C(=O)c2csc(Nc3ccc(OC(F)F)cc3)n2)CC1	none
CC(C(=O)Nc1ccc(Cl)c(Cl)c1)N1C(=O)C2CC=C(Cl)CC2C1=O (centres undefined)	AMPAR-TARP mod active (no result: GIRK2 act)
CC(C)C(=O)Nc1ccc(C(=O)NCCNC(=O)c2cccs2)cc1	none
COc1ccc(OC)c(Nc2nc(CC(=O)NCCc3ccccc3)cs2)c1	none
CCN1CCc2c(sc(NC(=O)c3cc4ccccc4o3)c2-c2nc3ccccc3s2)C1	none (no result: GIRK2 act)
COc1cn(CC(=O)NCc2ccccc2Cl)c(CSc2nnc(C)s2)cc1=O	none
O=C(c1ccc([N+](=O)[O-])cc1)N(Cc1ccncc1)c1nc2ccc(F)cc2s1	AMPAR-TARP mod active
COC(=O)c1ccc(OCC(O)CN2CC(C)OC(C)C2)cc1 (centres undefined)	none (no result: GIRK2 act)
CCOc1ccccc1C(=O)NC1CC(=O)N(c2ccccc2)C1 (centres undefined)	none (no result: GIRK2 act)
NS(=O)(=O)c1ccc(CCNC(=O)c2cnc3sccn3c2=O)cc1	none (no result: GIRK2 act)
Cc1ccc(Cn2c(C3CC(=O)N(c4ccccc4)C3)nc3ccccc32)cc1 (centres undefined)	none (no result: GIRK2 act)
Cc1c(C)n2c3c(=O)n(CC(=O)OCc4ccccc4)c(=O)n(C)c3nc2n1C(C)C	none
CCOC(=O)c1coc(NC(=O)Nc2cccs2)n1	none
O=[N+]([O-])c1cccc(NS(=O)(=O)c2ccc3ccccc3c2)c1	AMPAR-TARP mod active (no result: GIRK2 act)
